# This excerpt belongs to a sample that is enriched for hits.
# HT1080 IDH1KD tx: qHTS for induction of synthetic lethality in tumor cells producing 2HG: qHTS for the HT-1080-IDH1KD cell line; HT-1080 IDH1 knockdown viability, ATP luminescence, 48 h; Potency, µM (titrated, usually from 46.1 µM), inactives show at the top dose activity, negative = toxicity, usual class: cytotoxic; 2% of 360,000 active;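 also: potency is read from the fitted curve at half-maximal effect; 0% = DMSO wells and -100% = cell-free medium wells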
#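 HT-1080-IDH1KD cells (IDH1 knocked down), 750/well in RPMI with 5% FBS, treated with compound 48 h at 37 degrees C. Viability by CellTiter-Glo luminescence, normalised to DMSO and no-cell wells; concentration-response curves classed.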
# HT1080NT lethal: qHTS for induction of synthetic lethality in tumor cells producing 2HG: qHTS for the HT-1080-NT fibrosarcoma cell line. HT-1080-NT fibrosarcoma viability, CellTiter-Glo ATP luminescence, 48 h. Potency, µM (titrated, usually from 46.1 µM), inactives show at the top dose activity, negative = less viability, hits mostly cytotoxic. 1.6% of 360,000 active;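 also: NT is the 2HG producing partner of a matched IDH1 knockdown line; potency is read from the fitted curve at half-maximal effect; 0% = DMSO-treated cells and -100% = media-only wells without cells; nearly all actives have a fitted effect of over 55% in size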
#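 HT-1080-NT fibrosarcoma cells (2HG-overproducing), 750 cells/well in RPMI with 5% FBS, dosed after 2 h and incubated 48 h at 37C. CellTiter-Glo luminescence normalized to DMSO and no-cell wells; concentration-response curves fitted and classed.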
# IL-1B inflam inh: qHTS for Inhibitors of Inflammasome Signaling: IL-1-beta AlphaLISA Primary Screen; 4.7% of 360,000 active; THP-1 LPS/ATP IL-1B secretion, AlphaLISA, 16 h; active compounds read low; activity change, % at 57.5 µM; in the data active = activity change below about -50%; inconclusive = mostly about -30% to -49%
#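 Secreted IL-1B measured by AlphaLISA bead assay after 16 h compound exposure of THP-1 cells; compounds (final up to 57.5 uM) added 1 h before LPS (250 ng/mL) and ATP (1.25 mM) stimulation; lower signal means less secretion.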
# TDP1 cell noCPT: qHTS for Inhibitors of human tyrosyl-DNA phosphodiesterase 1 (TDP1): qHTS in cells in absence of CPT | DT40 Tdp1-/- hTDP1 cells, no CPT, ATP luminescence, 48 h | 15% of 420,000 active | Potency, µM (top dose mostly 46.2 µM), without a hit: at the top dose activity change, negative = growth inhibition, most hits filed as inhibitors; also: potency is read from the fitted curve at half-maximal effect; nearly all actives have a fitted effect of over 55% in size
#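 Growth kinetics read by CellTiter-Glo luminescence after ≥48 hr at 37 °C. Cells: DT40 Tdp1-/- stably carrying human TDP1, 400 per well, compound exposure in the absence of CPT (DMSO vehicle).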
# DT40 TDP1 CPT: qHTS for Inhibitors of human tyrosyl-DNA phosphodiesterase 1 (TDP1): qHTS in cells in presence of CPT; Potency, µM (titrated, usually from 46.2 µM), without a hit: at the top dose activity change, negative = growth inhibition, actives largely listed as inhibitors; 12% of 420,000 active; chicken DT40 Tdp1-/-;hTDP1 cells + 20 nM CPT, ATP luminescence, 48 h; also: potency is read from the fitted curve at half-maximal effect; nearly all actives have a fitted effect of over 55% in size
#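 Cell growth measured by CellTiter-Glo luminescence after a minimum 48 h, 37 C compound exposure with 20 nM CPT in Tdp1-knockout DT40 cells stably expressing hTDP1, seeded 400/well; qHTS titration format.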
# ALOX12 inh: Primary qHTS assay for inhibitors of human arachidonate 12S-lipoxygenase (ALOX12): Round 2 | Polyunsaturated fatty acid lipoxygenase ALOX12 (Homo sapiens), P18054 | 1.1% of 580,000 active | purified 12hLO, xylenol orange hydroperoxide absorbance | AID 1671190, 2021 | Potency, µM (highest dose often 108 µM), for the others: at the top dose activity change, negative = inhibition, hits mostly inhibitors; also: potency is read from the fitted curve at half-maximal effect
# Target sequence (P18054 whole entry, looked up): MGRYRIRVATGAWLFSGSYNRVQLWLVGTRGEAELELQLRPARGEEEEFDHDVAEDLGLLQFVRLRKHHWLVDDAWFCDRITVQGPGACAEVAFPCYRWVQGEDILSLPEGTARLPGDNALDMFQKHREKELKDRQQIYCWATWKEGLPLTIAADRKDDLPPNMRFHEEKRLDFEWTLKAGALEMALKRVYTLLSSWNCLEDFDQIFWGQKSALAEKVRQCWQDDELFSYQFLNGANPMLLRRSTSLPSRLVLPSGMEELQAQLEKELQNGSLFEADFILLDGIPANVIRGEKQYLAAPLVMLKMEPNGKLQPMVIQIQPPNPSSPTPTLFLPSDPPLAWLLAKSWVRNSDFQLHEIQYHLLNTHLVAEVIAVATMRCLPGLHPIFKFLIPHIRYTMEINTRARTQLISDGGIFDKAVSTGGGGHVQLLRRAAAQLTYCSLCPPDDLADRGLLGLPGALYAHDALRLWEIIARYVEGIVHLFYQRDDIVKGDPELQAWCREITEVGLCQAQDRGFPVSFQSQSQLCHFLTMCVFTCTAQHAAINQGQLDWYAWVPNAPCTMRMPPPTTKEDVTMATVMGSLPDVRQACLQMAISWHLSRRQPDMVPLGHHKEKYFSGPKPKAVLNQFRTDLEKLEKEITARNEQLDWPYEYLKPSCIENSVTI
#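 Purified human 12hLO (150 nM final) in 25 mM Hepes, 0.01% Triton X-100, pH 7.0 was preincubated 15 min at room temperature with compound. Then 40 uM arachidonic acid was added, 30 min. Hydroperoxide was read by Fe-XO absorbance ratio 573/405 nm.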
# * marks the source's active call; other numbers are inactive results; ? = inconclusive; . = not tested or not shown; [ ] = remark or other dose. Unless noted, calls follow the shape of the dose curve; as a rule, active = well fitted curve in the direction sought with a large enough effect; inconclusive = small, poorly fitted or top-dose-only effect, or another doubt; inactive = no such curve, though single readings can be large; an effect the other way counts as inactive or inconclusive. Unless noted, % is scaled to controls: 0 for no effect and ±100 for the full control effect.
SMILES,HT1080 IDH1KD tx,HT1080NT lethal,IL-1B inflam inh,TDP1 cell noCPT,DT40 TDP1 CPT,ALOX12 inh
Cc1cc(C)n(CCCNC(=O)c2cc(COc3ccc4sc(C)nc4c3)on2)n1,.,.,.,.,.,25.2%
Cn1cc(CN(C(=O)Nc2ccc(Cl)c(Cl)c2)C2CCCCC2)c2ccccc21,.,.,.,4.11µM*,2.31µM*,-15.5%
O=C(Nc1ccccc1)c1ccc(CN2CCc3ccccc3C2)cc1,-25.8%,-10.6%,-4.0,-29.5%,-17.1%,-7.0%
O=c1[nH]c2ccccc2cc1-c1nnn(-c2ccc(Cl)c(Cl)c2)n1,0.9%,2.2%,3.8,?,7.31µM*,?
O=C(CCc1ccccc1)NCCC1CCN(C(=O)Nc2cccc(F)c2)CC1,.,.,.,.,.,7.0%
Cc1[nH]c2ccccc2c1C(=O)CN1C(=O)CC2(CCCCC2)C1=O,.,.,.,.,.,-4.1%
COC(=O)CCCNC(=O)Cn1ccc2cc(Br)ccc21,.,.,.,.,.,-10.6%
Clc1ccccc1/C=C/C=N/Nc1nc(N2CCOCC2)nc(N2CCOCC2)n1,-17.5%,-1.2%,-15.9,23.1µM*,23.1µM*,0.7%
c1ccc2ncccc2c1,0.6%,-1.8%,27.8,-1.0%,0.1%,.
CC(C)(C)NC(=O)c1oc2ccccc2c1COc1ccccc1,-2.0%,6.5%,11.7,13µM*,?,-17.1%
CC(C)[C@@H](C(=O)N1CCN(Cc2ccc3c(c2)OCO3)CC1)n1nnc2ccccc2c1=O,-7.9%,1.2%,0.0,13µM*,20.6µM*,7.1%
CC(NC(=O)c1ccc2c(c1)NC(=O)CS2)c1ccc2c(c1)OCO2 (stereo unspecified),.,.,.,.,.,14.1µM*
Cc1ccccc1-c1cc(=O)c2cc(NC(=O)c3cccs3)ccc2o1,.,.,.,.,.,-25.7%
CC(C)(C)c1nc(CN2CCOCC2)ccc1O,10.5%,3.9%,5.5,-17.3%,-10.8%,-4.5%
CC(Sc1ccccc1Cl)C(=O)O (stereo unspecified),.,.,.,.,.,-32.6%
Oc1[nH]c2ccc(Br)cc2c1N=NC(=S)N1CCOCC1,1.03µM*,?,157.6,0.731µM*,0.731µM*,39.8µM*
CCOc1ccccc1CN1CCCC(c2nc(-c3cccnc3)no2)CCNC(=O)CC1 (stereo unspecified),.,.,.,.,.,11.6%
COc1ccc(NC(=O)CN2C(=O)C(=O)c3ccccc32)c(OC)c1,.,.,.,6.51µM*,4.11µM*,-5.5%
O=C(ONC1=NCCCCC1)c1ccc(Cl)cc1,23.1µM*,16.4µM*,-16.8,14.6µM*,20.6µM*,10.6%
COc1ccc(NS(=O)(=O)c2cccc(C(=O)N3CCCCCCC3)c2)cc1,-1.6%,0.0%,0.0,14.6µM*,?,0.9%
CC(C)C[C@H]1CNC(=O)C(=O)N1C[C@@H]1CCCN1C[C@H](Cc1ccc(O)cc1)N1C[C@H](Cc2ccccc2)N(CC2CCCCCC2)C(=O)C1=O,?,?,-2.7,?,?,?
O=C(Nc1cccc(S(=O)(=O)NC2=NCCC2)c1)C1(c2cccc(Cl)c2)CC1,.,.,.,.,.,1.3%
COc1ccc(F)cc1S(=O)(=O)N1CCCC(Cn2c(C3CC3)nc3cccnc32)C1 (stereo unspecified),.,.,.,.,.,26.3%
CCn1cc(S(=O)(=O)N2CCC3(CC2)CC(N2CCOCC2)CCO3)cn1 (stereo unspecified),.,.,.,.,.,32.7%
Cc1ccc(-c2nc3ccc([N+](=O)[O-])cc3[nH]2)cc1,19.6%,6.6%,-15.4,20.6µM*,?,?
SMILES,HT1080 IDH1KD tx,HT1080NT lethal,IL-1B inflam inh,TDP1 cell noCPT,DT40 TDP1 CPT,ALOX12 inh
COc1ccc2[nH]c3c(c2c1)CCNC31CCN(C(=O)c2cnn(C)c2)CC1,.,.,.,.,.,4.1%
Cc1cc(C)c(S(=O)(=O)N2CCN(C(=O)c3ccc(-n4cncn4)c([N+](=O)[O-])c3)CC2)c(C)c1,0.3%,-3.2%,-4.2,13µM*,?,2.0%
O=C(Nc1ccccc1)c1ccc(NCCc2ccccc2)c([N+](=O)[O-])c1,-9.7%,-12.7%,0.0,-2.0%,6.2%,-10.2%
Cc1ccc2ccc3cc(C(=O)Nc4ccc(C)c(F)c4)nc3c2[nH]1,.,.,.,16.4µM*,?,4.2%
CCOC(=O)c1sc(NC(=O)/C=C/c2cnn(CC)c2C)c(C(=O)OCC)c1C,3.1%,16.6%,?,20.6µM*,?,?
COc1ccc2cc(-c3cc(C(=O)OCC(=O)Nc4c(C)n(C)n(-c5ccccc5)c4=O)c4ccccc4n3)ccc2c1,-0.8%,9.1%,0.5,10.3µM*,13µM*,?
CC(C)C(NC(=O)Cc1n[nH]c(=O)c2ccccc12)c1ccc(C(C)(C)C)cc1 (stereo unspecified),.,.,.,.,.,0.5%
CCOC(=O)c1c(S(=O)(=O)N2CCCC(C(=O)NCc3ccc(Cl)cc3)C2)c(C)n(C)c1C (stereo unspecified),.,.,.,?,13µM*,-29.9%
Cc1cccc(NC(=O)C2CCN(c3nc4ccccc4o3)CC2)c1C,.,.,.,.,.,-16.8%
CCCCOC(=O)/C=C\C(=O)NC(N)=O,?,?,-105.2*,?,?,0.0%
CCCCCCN1C[C@@H](n2cc(COC(=O)c3ccccc3)nn2)[C@H](O)C[C@@H]1c1ccc(C)cc1,-13.9%,9.0%,-8.3,11.6µM*,18.4µM*,-18.2%
Cc1nn(C)c(C)c1NC(=O)c1c(Br)cnn1C,.,.,.,.,.,21.1%
CC(=O)c1cccc(NS(=O)(=O)c2ccc(NC(=O)N3CCCCC3)cc2)c1,-29.5%,?,9.5,9.2µM*,5.17µM*,5.0%
COc1ccc(-n2cnc3cc(C(=O)NC4CCCCCC4)ccc32)cc1,.,.,.,?,?,-15.9%
O=C(CCNc1c(-c2ccc(F)cc2)nc2cnccn12)N1CCCCC1,.,.,.,.,.,12.7%
O=C(Nc1cc(Cl)c(Cl)cc1Cl)c1ccc(-c2ccccc2)cc1,.,.,.,.,.,13.2%
CCCCCn1nc(C(=O)OCC(=O)c2c(N)n(C)c(=O)n(C)c2=O)c2ccccc2c1=O,-0.2%,0.6%,-52.5*,20.6µM*,?,-16.8%
CCCN(CCC)S(=O)(=O)c1ccc(C(=O)Nc2nnc(-c3cccc(OC)c3)o2)cc1,?,?,43.9,5.17µM*,5.8µM*,30.5%
CCCn1nnc(NC(=O)c2ccccc2Cl)n1,-1.1%,-1.8%,-0.3,-8.9%,-0.2%,-8.0%
